Values joined by “and” are separate entries in the source; they are usually repeats but may differ in a detail not shown here. Equal values may be shown once. Results filed as inconclusive are left out. Active and inactive are the calls of the source. Calls follow the shape of the full dose curve.
Columns and labels:
[1] = Primary qHTS for inhibitors of SARS-S pseudo-typed particle cell entry (AID 1479145); conditions: outcome: dose series up to 57.1 µM unless noted; also: nearly all actives have a fitted effect of over 45% in size; as to activity change, negative = inhibition: % is scaled to controls: 0 for no effect and ±100 for the full control effect
[2] = Primary qHTS for Huh7 cytotoxicity: counterscreen for inhibitors of MERS-S pseudotyped particle cell entry (AID 1479147); conditions: outcome: dose series up to 57.1 µM unless noted; as to activity change, negative = cytotoxicity: % is scaled to controls: 0 for no effect and ±100 for the full control effect
[3] = Primary qHTS for inhibitors of MERS-S pseudo-typed particle cell entry (AID 1479149); conditions: outcome: dose series up to 57.1 µM unless noted; also: nearly all actives have a fitted effect of over 60% in size; as to activity change, negative = inhibition: % is scaled to controls: 0 for no effect and ±100 for the full control effect
[4] = Primary qHTS for Vero E6 cytotoxicity: counterscreen for inhibitors of SARS-S pseudo-typed particle cell entry (AID 1479150); conditions: outcome: dose series up to 57.1 µM unless noted; as to activity change, negative = cytotoxicity: % is scaled to controls: 0 for no effect and ±100 for the full control effect
[5] = Cytotoxicity counterscreen for inhibitors of SARS-CoV-2 cell entry (AID 1645845); conditions: outcome: dose series up to 57.1 µM unless noted; also: nearly all actives have a fitted effect of over 50% in size
Procedure, shortened: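 After a 15 min room-temperature ATPLite 1step step, luminescence reflected ATP remaining in HEK293-ACE2 cells exposed to compound for 1 h plus 48 h at 37 C, with percent activity set by cell and no-cell controls.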

[6] = Primary qHTS to identify inhibitors of SARS-CoV-2 cell entry (AID 1645846); conditions: SARS-CoV-2 pseudovirus cell entry assay, luminescence; activity change, negative = inhibition: at 57.1 µM (top of the series) unless noted; also: nearly all actives have a fitted effect of over 45% in size
Procedure, shortened: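 Luminescence readout (Bright-Glo luciferase) 48 h after pseudoparticle addition. HEK293-ACE2 cells, 1500/well; compound pre-incubation 1 h; Normalized to spike PP and bald PP.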

O=C(Cn1cnnn1)N[C@@H]1C(=O)N2C(C(=O)O)=C(CSc3nncs3)CS[C@H]12
-9.88%: activity change, negative = inhibition [6]
inactive: Potency [1] | Potency [2] | Potency [3] | Potency [4] | Potency [5]

C[C@@H](O)[C@H]1C(=O)N2C(C(=O)[O-])=C(SC3Cn4cnc[n+]4C3)[C@H](C)[C@H]12 (some centres not stated)
inactive: activity change, negative = inhibition [1] -18.9% [at 11.4 µM] | outcome [2] inactive [at 11.4 µM] | activity change, negative = inhibition [3] -3.17% [at 11.4 µM] | activity change, negative = cytotoxicity [4] 4.16% [at 11.4 µM] | outcome [5] inactive [at 11.3 µM]
-12.2% [at 11.3 µM]: activity change, negative = inhibition [6]

NCc1ccccc1CC(=O)N[C@@H]1C(=O)N2C(C(=O)O)=C(CSc3nnnn3CC(=O)O)CS[C@H]12
inactive: Potency [1] | Potency [2] | Potency [3] | Potency [4] | Potency [5]
-25.4%: activity change, negative = inhibition [6]

CCC(Oc1ccccc1)C(=O)N[C@@H]1C(=O)N2[C@@H]1SC(C)(C)[C@@H]2C(=O)O (some centres not stated)
-26.6% [at 114 µM]: activity change, negative = inhibition [6]
inactive: Potency [1] | Potency [2] | Potency [3] | Potency [4] | Potency [5]

CCCCCCCCCCCCCCCC(=O)OCC=C(C)C=CC=C(C)C=CC1=C(C)CCCC1(C)C
-0.93%: activity change, negative = inhibition [6]
inactive: Potency [1] | Potency [2] | Potency [3] | Potency [4] | Potency [5]

NC[C@@H]1O[C@H](O[C@H]2[C@H](O)[C@H](O[C@H]3[C@@H](O)[C@H](N)C[C@H](N)[C@H]3O[C@H]3O[C@H](CN)[C@H](O)[C@H](O)[C@H]3N)O[C@@H]2CO)[C@@H](N)[C@@H](O)[C@@H]1O
-25.4% [at 5.25 µM]: activity change, negative = inhibition [6]
inactive: activity change, negative = inhibition [1] -20.9% [at 5.34 µM] | outcome [2] inactive [at 5.34 µM] | activity change, negative = inhibition [3] 3.6% [at 5.34 µM] | activity change, negative = cytotoxicity [4] -3.76% [at 5.34 µM] | activity change, negative = cytotoxicity [5] 2.87% [at 5.25 µM]

O=S(=O)(O)CC(S)CS (configuration not stated)
inactive: Potency [1] | Potency [2] | Potency [3] | Potency [4] | Potency [5] | Potency [6]

CCCCC(=O)O[C@]1(C(=O)COC(C)=O)CC[C@H]2[C@@H]3CCC4=CC(=O)C=C[C@]4(C)[C@H]3[C@@H](O)C[C@@]21C
-22.7%: activity change, negative = inhibition [6]
inactive: Potency [1] | Potency [2] | Potency [3] | Potency [4] | Potency [5]

CCCCCCCCCC(=O)OCCN1CCN(CC/C=C2/c3ccccc3Sc3ccc(Cl)cc32)CC1
inactive: Potency [1] | Potency [2] | Potency [3] | Potency [4] | Potency [5]
-15%: activity change, negative = inhibition [6]

C[C@@H]1O[C@@H](O[C@@H]2/C=C/C=C/C=C\C=C\C[C@H](C)OC(=O)/C=C/[C@H]3O[C@@H]3C[C@H](O)C[C@]3(O)C[C@@H](O)[C@@H](C(=O)O)[C@H](C2)O3)[C@H](O)[C@H](N)[C@@H]1O
-12.9% [at 11.3 µM]: activity change, negative = inhibition [6]
inactive: activity change, negative = inhibition [1] -7.42% [at 11.4 µM] | activity change, negative = cytotoxicity [2] 0.894% [at 11.4 µM] | outcome [3] inactive [at 11.4 µM] | activity change, negative = cytotoxicity [4] -4.87% [at 11.4 µM] | activity change, negative = cytotoxicity [5] 1.93% [at 11.3 µM]

OC[C@H]1O[C@@H](c2ccc(F)c(Cc3cc4ccccc4s3)c2)[C@H](O)[C@@H](O)[C@@H]1O
inactive: Potency [1] | Potency [2] | Potency [3] | Potency [4] | Potency [5]
-24.7%: activity change, negative = inhibition [6]

O=C(O)CSc1nnc(Br)n1-c1ccc(C2CC2)c2ccccc12
inactive: Potency [1] | Potency [2] | Potency [3] | Potency [4] | Potency [5]

Nc1c(CC(=O)O)cccc1C(=O)c1ccccc1
inactive: Potency [1] | Potency [2] | Potency [3] | Potency [4] | Potency [5] | Potency [6]

COc1ccc2c(O[C@H]3CC4C(=O)N(C)CCCC/C=C\[C@@H]5C[C@@]5(C(=O)NS(=O)(=O)C5CC5)NC(=O)[C@@H]4C3)cc(-c3nc(C(C)C)cs3)nc2c1C (some centres not stated)
inactive: Potency [1] | Potency [2] | Potency [3] | Potency [4] | Potency [5]

C=C[C@@H]1C[C@]1(NC(=O)[C@@H]1C[C@@H]2CN1C(=O)[C@H](C(C)(C)C)NC(=O)O[C@@H]1C[C@H]1CCCCCc1nc3ccc(OC)cc3nc1O2)C(=O)NS(=O)(=O)C1CC1
inactive: Potency [1] | Potency [2] | Potency [3] | Potency [4] | Potency [5]

Cc1cc(-c2ccc(N=Nc3c(S(=O)(=O)O)cc4cc(S(=O)(=O)O)cc(N)c4c3O)c(C)c2)ccc1N=Nc1c(S(=O)(=O)O)cc2cc(S(=O)(=O)O)cc(N)c2c1O
inactive: Potency [1] | Potency [2] | Potency [3] | Potency [4] | Potency [5]

NC(=O)c1nc(F)c[nH]c1=O
-11.1% and -27.4%: activity change, negative = inhibition [6]
inactive: Potency [1] | Potency [2] | Potency [3] | Potency [4] | Potency [5]

CCC(C(=O)NC(N)=O)c1ccccc1 (configuration not stated)
inactive: Potency [1] | Potency [2] | Potency [3] | Potency [4] | Potency [5]
-16.3%: activity change, negative = inhibition [6]

C[C@H](CCC(=O)O)[C@H]1CC[C@H]2[C@@H]3CC[C@@H]4C[C@H](O)CC[C@]4(C)[C@@H]3C[C@H](O)[C@]12C
inactive: Potency [1] | Potency [2] | Potency [3] | Potency [4] | Potency [5] | Potency [6]

CC(C)(S)C(=O)N[C@@H](CS)C(=O)O
-16.1%: activity change, negative = inhibition [6]
inactive: Potency [1] | Potency [2] | Potency [3] | Potency [4] | Potency [5]

CC(C)[C@H](N)C(=O)O
-17.8%: activity change, negative = inhibition [6]
inactive: Potency [1] | Potency [2] | Potency [3] | Potency [4] | Potency [5]

Reference: PubChem BioAssay (NCATS)
